According to PubChem BioAssay:
Unmarked numbers belong to inactive results. For some of these results: Measured potencies and affinities stand elsewhere. The source made the active and inactive calls. Unless noted, the rule behind the calls is not given here. Residues, ends and D or L forms follow the SMILES beside them. *: point of attachment. Boc = CC(C)(C)OC(=O)*

Tests used:
[1] = antimalarial activity against Dd2 strain (AID 2302;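 active = growth inhibition above 50% at the single 2 µM test dose, taken to imply half-maximal potency below 2 µM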;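 note: 0% = DMSO untreated growth and 100% = chloroquine plus artemisinin killed control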); details: P. falciparum Dd2 in RBCs, LDH growth readout, 72 h; at 2 µM; active compounds read high
[2] = HepG2 cytotoxicity, primary screen, cytotoxicity control for P. falciparum antimalarial project, cell-based, ATP luminescence (AID 2303;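 active = inhibition above 50%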;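 note: 0% = DMSO wells and 100% = digitonin-killed cells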); details: HepG2 viability, 24-48 h, at 10 µM, active compounds read high
[3] = target: L-lactate dehydrogenase (Plasmodium falciparum (isolate CDC / Honduras)) (UniProt Q27743); test: PfLDH activity inhibition – cell lysate, 3D7 strain, counter-screen for P. falciparum growth inhibition project (AID 2304);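 note: 0% = vehicle and 100% = reference inhibitor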; details: P. falciparum 3D7 crude extract, LDH APAD/NBT absorbance; at 2 µM; active compounds read high
Sequence of L-lactate dehydrogenase (Plasmodium falciparum (isolate CDC / Honduras)) (Q27743 whole entry, looked up): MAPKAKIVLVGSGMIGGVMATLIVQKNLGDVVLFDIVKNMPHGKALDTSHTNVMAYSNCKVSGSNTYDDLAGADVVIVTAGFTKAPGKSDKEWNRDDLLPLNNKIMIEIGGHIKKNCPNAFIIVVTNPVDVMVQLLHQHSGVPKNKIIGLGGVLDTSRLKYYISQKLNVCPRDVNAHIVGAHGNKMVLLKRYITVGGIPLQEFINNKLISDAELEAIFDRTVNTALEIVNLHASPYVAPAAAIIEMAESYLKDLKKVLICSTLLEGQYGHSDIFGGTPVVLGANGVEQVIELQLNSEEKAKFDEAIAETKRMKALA

[4] = inhibition of 3D7 malaria parasite growth – strain 3D7 (AID 2306);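 note: 0% = DMSO wells and 100% = chloroquine plus artemisinin control wells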; details: P. falciparum 3D7 erythrocytic growth, LDH absorbance, 72 h; at 2 µM; active compounds read high
[5] = target: Calcium-dependent protein kinase 1 (Plasmodium falciparum (isolate 3D7)) (UniProt P62344); test: PfCDPK1 kinase inhibitors, biochemical, TCAMS library (AID 1159585; cut-off not given, nearly all actives have IC50 up to about 0.98 µM;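 note: inhibitors leave more ATP so luminescence rises with inhibition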); details: recombinant PfCDPK1, Kinase-Glo ATP depletion luminescence
Sequence of Calcium-dependent protein kinase 1 (Plasmodium falciparum (isolate 3D7)) (P62344 whole entry, looked up): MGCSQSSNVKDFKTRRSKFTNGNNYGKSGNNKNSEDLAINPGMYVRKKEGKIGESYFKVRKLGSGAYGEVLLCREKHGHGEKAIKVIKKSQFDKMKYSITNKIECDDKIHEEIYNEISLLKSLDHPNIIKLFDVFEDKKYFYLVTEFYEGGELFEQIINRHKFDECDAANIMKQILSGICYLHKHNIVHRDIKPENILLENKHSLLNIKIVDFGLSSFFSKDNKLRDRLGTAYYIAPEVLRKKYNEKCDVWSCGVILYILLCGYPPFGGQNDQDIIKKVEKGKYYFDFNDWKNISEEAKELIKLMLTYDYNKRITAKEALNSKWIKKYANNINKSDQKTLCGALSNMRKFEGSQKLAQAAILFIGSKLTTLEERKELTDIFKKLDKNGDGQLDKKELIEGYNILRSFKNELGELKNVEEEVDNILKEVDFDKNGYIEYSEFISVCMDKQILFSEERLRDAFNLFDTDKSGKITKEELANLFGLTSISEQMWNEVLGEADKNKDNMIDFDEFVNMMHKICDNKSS

[6] = target: Plasmodium falciparum protein kinase 6 (PK6, PF3D7_1337100) (UniProt Q8IDW1); test: PfPK6 kinase inhibitors, biochemical, TCAMS library (AID 1159586); details: recombinant PfPK6, Kinase-Glo ATP depletion luminescence
Sequence of Plasmodium falciparum protein kinase 6 (PK6, PF3D7_1337100) (Q8IDW1 1-305): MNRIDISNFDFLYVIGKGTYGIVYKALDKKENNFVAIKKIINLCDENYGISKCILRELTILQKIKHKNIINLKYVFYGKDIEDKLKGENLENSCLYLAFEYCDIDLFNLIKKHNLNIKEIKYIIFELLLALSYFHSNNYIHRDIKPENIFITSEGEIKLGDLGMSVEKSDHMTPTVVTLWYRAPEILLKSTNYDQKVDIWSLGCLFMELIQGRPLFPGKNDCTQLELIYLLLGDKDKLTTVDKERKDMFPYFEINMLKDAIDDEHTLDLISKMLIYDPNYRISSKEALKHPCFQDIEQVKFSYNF

[7] = target: Protein kinase 7 (PK7), Plasmodium falciparum 3D7 (PF3D7_0213400) (UniProt Q7YTF7); test: inhibition of Plasmodium PK7 catalytic activity – biochemical, TCAMS antimalarial set, Kinase-Glo luminescence (AID 1159587); details: recombinant PfPK7, Kinase-Glo ATP depletion luminescence
Sequence of Protein kinase 7 (PK7), Plasmodium falciparum 3D7 (PF3D7_0213400) (Q7YTF7 1-343): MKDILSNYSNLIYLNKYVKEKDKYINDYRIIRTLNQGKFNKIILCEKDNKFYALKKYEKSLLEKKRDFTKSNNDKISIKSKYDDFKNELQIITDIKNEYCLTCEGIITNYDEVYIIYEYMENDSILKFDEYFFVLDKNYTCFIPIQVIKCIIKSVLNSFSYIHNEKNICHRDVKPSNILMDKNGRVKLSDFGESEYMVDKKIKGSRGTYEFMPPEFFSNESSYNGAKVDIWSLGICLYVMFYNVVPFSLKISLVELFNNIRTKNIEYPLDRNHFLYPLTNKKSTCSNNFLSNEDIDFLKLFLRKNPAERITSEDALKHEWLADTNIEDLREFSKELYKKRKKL

[8] = target: Calcium-dependent protein kinase 4 (Plasmodium falciparum (isolate 3D7)) (UniProt Q8IBS5); test: PfCDPK4 kinase inhibitors, biochemical, TCAMS library (AID 1159588; cut-off not given, nearly all actives have IC50 up to about 0.91 µM); details: recombinant PfCDPK4, Kinase-Glo ATP depletion luminescence
Sequence of Calcium-dependent protein kinase 4 (Plasmodium falciparum (isolate 3D7)) (Q8IBS5 whole entry, looked up): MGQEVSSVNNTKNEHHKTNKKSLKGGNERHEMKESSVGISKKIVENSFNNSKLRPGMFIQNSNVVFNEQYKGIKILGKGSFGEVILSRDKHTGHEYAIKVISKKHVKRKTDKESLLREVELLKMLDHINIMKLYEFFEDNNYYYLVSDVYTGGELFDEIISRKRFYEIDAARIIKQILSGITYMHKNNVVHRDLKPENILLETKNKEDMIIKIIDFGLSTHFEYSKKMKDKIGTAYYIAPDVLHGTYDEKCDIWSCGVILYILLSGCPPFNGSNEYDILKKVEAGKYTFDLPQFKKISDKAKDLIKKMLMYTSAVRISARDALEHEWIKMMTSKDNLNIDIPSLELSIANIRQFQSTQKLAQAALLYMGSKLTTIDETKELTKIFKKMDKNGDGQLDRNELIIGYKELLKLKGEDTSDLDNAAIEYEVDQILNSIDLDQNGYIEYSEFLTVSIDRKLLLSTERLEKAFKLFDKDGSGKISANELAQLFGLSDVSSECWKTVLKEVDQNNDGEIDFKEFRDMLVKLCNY

Structure (SMILES)	growth inhibition [1]	inhibition [2]	inhibition [3] [%]	growth inhibition [4]	outcome [5]	outcome [6]	outcome [7]	outcome [8]
CN(C)C(CNC(=O)c1cc(-c2ccncc2)c(-c2ccc(Cl)c(O)c2)o1)c1ccccc1 (stereo not drawn)	28%	28%	0	91% (active)	inactive	inactive	inactive	inactive
Cc1cc(C(=O)NC2CCN(Cc3ccccc3)CC2)ccc1-c1nc2cc(Cl)c(Cl)cc2[nH]1	32%	7%	0	96% (active)	inactive	inactive	inactive	inactive
c1ccc(CN2CCC(NCc3ccccc3-c3ccc(CNC4CCCC4)cc3)CC2)cc1	33%	38%	1	102% (active)	inactive	inactive	inactive	inactive
Cc1ccc(Nc2nc(C)cc(NC3CCCC3)n2)cc1	89% (active)	33%	0	100% (active)	inactive	inactive	inactive	inactive
N#Cc1cccc(NC(=O)NC2CCN(CCCCCNC(=O)/C=C/c3ccc(Cl)c(Cl)c3)CC2)c1	7%	31%	0	100% (active)	inactive	inactive	inactive	inactive
Cc1nc2nc(N)nc(N)c2c(C)c1Cc1ccccc1Cl	-2%	63% (active)	-3	93% (active)	inactive	inactive	inactive	inactive
O=C(NC1CCN(Cc2ccccc2)CC1)c1ccc(CNC2CCN(Cc3ccccc3)CC2)cc1	58% (active)	14%	3	99% (active)	inactive	inactive	inactive	inactive
CCCCCCOc1ccc(C(=O)NCCCC2CCCN(CCCCCNC(=O)C=Cc3ccc(Cl)c(Cl)c3)C2)cc1 (stereo not drawn)	12%	20%	2	96% (active)	inactive	inactive	inactive	inactive
O=S(=O)(Nc1cccc(CCN2CCC(N3CCCCC3)CC2)c1)c1ccc2c(c1)OCCO2	5%	8%	-1	91% (active)	inactive	inactive	inactive	inactive
Cc1cccc2[nH]c(-c3cccc(-c4cccc(CNCc5cnn(-c6ccccc6)n5)c4)c3)nc12	38%	12%	1	99% (active)	inactive	inactive	inactive	inactive
CC1(C)N=C(N)N=C(N)N1OCc1cccs1	-1%	60% (active)	-4	93% (active)	inactive	inactive	inactive	inactive
Cc1nc(N)nc(N)c1CCCOc1ccc(Br)cc1	5%	30%	1	97% (active)	inactive	inactive	inactive	inactive
CCn1c(C)c(C)c2cc(C(=O)Nc3ccon3)ccc21	93% (active)	3%	-3	95% (active)	inactive	inactive	inactive	inactive
COc1ccc(-c2cccc(NC(=O)c3cccs3)c2)cc1CN1CCCN(C)CC1	30%	17%	9	100% (active)	inactive	inactive	inactive	inactive
Cc1ccc(CNC(=O)[C@H](Cc2ccccc2)Nc2cc(C)nc(NCCc3ccc(F)cc3)n2)cc1	22%	10%	-3	98% (active)	inactive	inactive	inactive	inactive
Cc1ccc2[nH]ncc2c1N(CC1CCCCC1)c1ccnc(Nc2ccc(OCC(O)CN3CC=CCC3)cc2)n1 (stereo not drawn)	79% (active)	29%	-4	100% (active)	inactive	inactive	inactive	inactive
O=C1C([N+](=O)[O-])=C(O)c2cccc(F)c21	13%	9%	0	95% (active)	inactive	inactive	inactive	inactive
CN1CCN(CCCCNc2c3ccccc3nc3ccccc23)CC1	-7%	37%	4	101% (active)	inactive	inactive	inactive	inactive
COc1ccc(COc2c(OC)cc(Cc3cnc(N)nc3N)cc2OC)cc1	23%	5%	1	90% (active)	inactive	inactive	inactive	inactive
O=c1cc(NCCCNCc2cccc(SC(F)(F)F)c2)[nH]c2ccccc12	94% (active)	-9%	6	100% (active)	inactive	inactive	inactive	inactive
CN(Cc1c(Cl)cnn1C)S(=O)(=O)c1ccc2ccccc2c1	36%	7%	-2	94% (active)	inactive	inactive	inactive	inactive

Structure (SMILES)	growth inhibition [1]	inhibition [2]	inhibition [3] [%]	growth inhibition [4]	outcome [5]	outcome [6]	outcome [7]	outcome [8]
Cc1ccc(O)cc1Nc1ccnc2ccc(-c3cccc(CN(C)C)c3)cc12	99% (active)	-3%	1	101% (active)	inactive	inactive	inactive	inactive
Cc1ccc2[nH]c(-c3ccc(/C=C/C(=O)NC4CCN(Cc5ccccc5)CC4)cc3)nc2c1C	92% (active)	22%	4	101% (active)	inactive	inactive	inactive	inactive
CCNc1cc(C(=O)N[C@@H](Cc2ccccc2)[C@H](O)CNC(C)(C)Cc2cccc(OC)c2)cc(N2CCCC2=O)c1	97% (active)	7%	-8	99% (active)	inactive	inactive	inactive	inactive
CCC1CCc2cc(N)cc(-c3nc4c(c(C)nn4CC)c(=O)[nH]3)c2O1 (stereo not drawn)	42%	-3%	-4	86% (active)	inactive	inactive	inactive	inactive
COC(=O)CCCOc1cc(Cc2cnc(N)nc2N)cc(OC)c1OC	-4%	12%	-6	95% (active)	inactive	inactive	inactive	inactive
Cc1ccc(S(=O)(=O)N2CCN(C(=O)c3cc(-c4ccccc4)n[nH]3)CC2)cc1	88% (active)	-8%	-7	91% (active)	inactive	inactive	inactive	inactive
CN(C)CCN(Cc1ccccc1-c1ccc(CNCCc2ccccc2)cc1)C(=O)NC1CCCCC1	89% (active)	98% (active)	-1	88% (active)	inactive	inactive	inactive	inactive
N#CCCN1CCN(Cc2cccc(-c3ccc(-c4nc5ccc(F)cc5[nH]4)cc3)c2)CC1	35%	18%	-2	100% (active)	inactive	inactive	inactive	inactive
COC(=O)CC[C@H](NC(=O)[C@H](C)NC(=O)OC(C)(C)C)C(=O)OC (Boc-Ala-Glu(OMe)-OMe)	0%	12%	-2	95% (active)	inactive	inactive	inactive	inactive
COc1cc2nc(N3CCC(CNC(=O)c4ccc(-c5ccc(C(=O)N(C)C)cc5OCCO)cc4)CC3)nc(N)c2cc1OC	8%	-7%	-1	100% (active)	inactive	inactive	inactive	inactive
c1cc(-c2ccc(CNCCc3ccncc3)cc2)cc(-c2nc3ccccc3[nH]2)c1	99% (active)	41%	-8	101% (active)	inactive	inactive	inactive	inactive
CCNc1cc(-c2cccc(OC)c2)nc(Nc2ccc(F)cc2)n1	23%	11%	3	87% (active)	inactive	inactive	inactive	inactive
CCN(CC)Cc1cc(NC(=O)c2ccccc2O)ccc1Oc1ccc(Cl)cc1	88% (active)	32%	3	98% (active)	inactive	inactive	inactive	inactive
COc1ccc(C2CCN(C#N)C2)cc1OC1CCCC1 (stereo not drawn)	97% (active)	9%	2	102% (active)	inactive	inactive	inactive	inactive
NC1=NC2(CCCCC2)N(OCCCOc2cc(Cl)c(Cl)cc2Cl)C(N)=N1	98% (active)	62% (active)	-11	94% (active)	inactive	inactive	inactive	inactive
NC(N)=NC(=O)Nc1cc(Cl)c(Cl)c(C(F)(F)F)c1	99% (active)	6%	-5	100% (active)	inactive	inactive	inactive	inactive
CCCCCn1c(Sc2ccc(C#N)c([N+](=O)[O-])c2)nnc1-c1ccc(OC)cc1	44%	8%	4	88% (active)	inactive	inactive	inactive	inactive
CN1CCN(c2ccc(-c3cccc(NC(=O)c4cccc([N+](=O)[O-])c4)c3)nn2)CC1	35%	21%	-1	99% (active)	inactive	inactive	inactive	inactive
N#Cc1ccc(NC(=Nc2ccccc2Br)N(C2CCCCC2)C2CCCCC2)c(O)c1	96% (active)	4%	4	99% (active)	inactive	inactive	inactive	inactive
CN1CCCC(CN2CCN(Cc3cccc(-c4ccc(-c5nc6ccc(C(F)(F)F)cc6[nH]5)cc4)c3)CC2)C1 (stereo not drawn)	96% (active)	100% (active)	5	99% (active)	inactive	inactive	inactive	inactive
